Measured values taken from PubChem BioAssay (Tox21).
Results filed as inconclusive are left out. Entries that show only a call come without a potency. More than one record can exist for a structure, and the calls need not agree. Calls of active or inactive are those of the source. Unless noted, calls follow the shape of the dose curve; as a rule, active = well fitted curve in the direction sought with a large enough effect in the repeat runs; inconclusive = weak or mixed curves; inactive = no such curve, though single readings can be large; an effect the other way counts as inactive or inconclusive.

How the values were obtained:
[1] = qHTS assay to identify small molecule antagonists of the estrogen related receptor (ERR) signaling pathway from Tox21 library - cell viability counter screen (AID 1224834); also: nearly all actives have a fitted effect of over 30% in size; also: potency is read from the fitted curve at half-maximal effect
Outline: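 Compounds in DMSO were pinned onto ERR cells that had been incubated for 6 h, and the plates were held at 37 C for 17.5 h. CellTiter-Fluor reagent was then added and fluorescence was measured after 30 min.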

[2] = target: Luciferin 4-monooxygenase (Photinus pyralis) (UniProt P08659); assay: qHTS assay to identify small molecule inhibitors of firefly luciferase (AID 1224835); also: nearly all actives have a fitted effect of over 25% in size; also: potency is read from the fitted curve at half-maximal effect
Chain of Luciferin 4-monooxygenase (Photinus pyralis) (P08659 whole entry, looked up): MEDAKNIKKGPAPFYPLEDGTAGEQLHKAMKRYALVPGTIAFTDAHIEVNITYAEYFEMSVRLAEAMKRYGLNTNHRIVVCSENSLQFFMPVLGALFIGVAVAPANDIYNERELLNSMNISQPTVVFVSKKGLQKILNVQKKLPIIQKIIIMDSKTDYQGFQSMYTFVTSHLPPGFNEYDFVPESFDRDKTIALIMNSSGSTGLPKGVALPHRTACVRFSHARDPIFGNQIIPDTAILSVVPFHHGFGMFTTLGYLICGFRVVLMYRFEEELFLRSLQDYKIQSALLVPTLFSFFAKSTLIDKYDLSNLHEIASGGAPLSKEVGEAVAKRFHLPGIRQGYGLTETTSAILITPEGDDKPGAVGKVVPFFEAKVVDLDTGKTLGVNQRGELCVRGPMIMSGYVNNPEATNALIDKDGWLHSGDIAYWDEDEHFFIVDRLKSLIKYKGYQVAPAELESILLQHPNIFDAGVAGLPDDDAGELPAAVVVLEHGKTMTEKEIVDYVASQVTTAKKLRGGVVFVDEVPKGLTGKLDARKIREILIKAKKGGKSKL
Outline: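 Quantitative HTS format; KM concentrations of both substrates. Purified P. pyralis FLuc activity quantified from luminescence images.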

[3] = qHTS assay to identify small molecule agonists of the constitutive androstane receptor (CAR) signaling pathway - cell viability counter screen (AID 1224836); also: nearly all actives have a fitted effect of over 45% in size; also: potency is read from the fitted curve at half-maximal effect
Outline: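 Compound titrations (15 concentrations) went onto HepG2-CYP2B6-hCAR cells 4 h after seeding, alongside PK11195 at a final 0.75 uM; a 23 h, 37 C/5% CO2 incubation preceded CellTiter-Fluor viability measurement.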

[4] = target: Nuclear receptor subfamily 1 group I member 3 (Homo sapiens) (UniProt Q14994); assay: qHTS assay to identify small molecule agonists of the constitutive androstane receptor (CAR) signaling pathway (AID 1224839);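 also: HepG2 cells stably carrying human CAR and a CYP2B6 luciferase reporter; nearly all actives have a fitted effect of over 15% in size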
Chain of Nuclear receptor subfamily 1 group I member 3 (Homo sapiens) (Q14994 whole entry, looked up): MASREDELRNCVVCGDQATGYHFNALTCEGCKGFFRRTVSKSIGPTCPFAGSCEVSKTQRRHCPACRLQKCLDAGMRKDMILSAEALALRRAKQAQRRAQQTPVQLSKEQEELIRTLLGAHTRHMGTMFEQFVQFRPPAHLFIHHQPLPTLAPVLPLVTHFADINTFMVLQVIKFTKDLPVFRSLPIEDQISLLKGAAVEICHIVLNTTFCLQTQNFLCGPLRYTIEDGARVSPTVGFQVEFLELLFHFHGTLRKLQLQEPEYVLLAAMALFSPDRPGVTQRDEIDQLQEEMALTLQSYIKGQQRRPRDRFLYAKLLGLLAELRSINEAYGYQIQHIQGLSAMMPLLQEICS
Outline: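 In this screen, CAR-driven CYP2B6 promoter activity is measured by luminescence in HepG2-CYP2B6-hCAR cells after 24 h with test compounds and 0.75 uM PK11195 (final concentration).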

[5] = qHTS assay to identify small molecule antagonists of the estrogen related receptor signaling pathway with the pleiotropic PPARgamma coactivator (PGC) from Tox21 10K library - cell viability counter screen (AID 1224840; active = well fitted cell-killing curve with a large enough effect in the repeat runs, not every such curve was filed as active; also: nearly all actives have a fitted effect of over 40% in size; also: potency is read from the fitted curve at half-maximal effect)
Outline: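 Cell viability is measured by CellTiter-Fluor fluorescence in PGC/ERR cells that receive compounds after a 6-hour attachment period and are then incubated 17.5 hours at 37 C.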

[6] = qHTS assay to identify small molecule agonists of the estrogen related receptor signaling pathway with the pleiotropic PPARgamma coactivator (PGC) from Tox21 10K library (AID 1224842); also: nearly all actives have a fitted effect of over 15% in size
Outline: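 PGC/ERR reporter cells (NTP line) were seeded 2,000 per well, rested 6 h at 37 C/5% CO2, then pin-dosed with compounds in DMSO for 18 h at 37 C; luciferase read by One-Glo luminescence after 30 min at room temperature.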

[7] = qHTS assay to identify small molecule agonists of the hypoxia (HIF-1) signaling pathway - cell viability counter screen (AID 1224844; calls by dose curve; also: nearly all actives have a fitted effect of over 50% in size; also: potency is read from the fitted curve at half-maximal effect)
Outline: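 Viability counter screen: HRE-bla ME-180 cells plated 5 hrs before compound addition, treated 17 hrs at 37C and 5% CO2, then CellTiter-Glo added after the FRET reporter read; luminescence after 30 min.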

[8] = qHTS assay to identify small molecule agonists of H2AX (AID 1224845; active = well fitted activation curve with a large enough effect in the signal ratio in the repeat runs, not every such curve was filed as active; the % refers to the signal ratio; also: potency is read from the fitted curve at half-maximal effect)
Outline: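 Wild-type CHO-K1 cells plated overnight, then exposed 3 hr at 37C to compounds at 15 concentrations (0.76% DMSO). Lysed, then HTRF anti-pH2AX(S139)-cryptate/anti-H2AX-d2 detection after 24 hr at room temperature; emissions 665 and 620 nm.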

[9] = qHTS assay to identify small molecule agonists of H2AX - cell viability counter screen (AID 1224847; calls by dose curve; also: nearly all actives have a fitted effect of over 30% in size; also: potency is read from the fitted curve at half-maximal effect)
Outline: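 Read-out: CellTiter-Glo luminescence, 30 min RT. Cells: wild-type CHO-K1, 1000/well, 10% FBS, plated overnight at 37C. Treatment: 15 concentrations, 3 hr, 37C, 0.76% DMSO.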

[10] = qHTS assay to identify small molecule antagonists of the estrogen related receptor (ERR) signaling pathway from Tox21 library (AID 1224848); also: potency is read from the fitted curve at half-maximal effect; nearly all actives have a fitted effect of over 50% in size
Outline: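 First, 2,000 ERR cells per well were plated and held 6 h at 37 C/5% CO2. Next, compounds in DMSO were pinned in and left 18 h at 37 C. Finally, ONE-Glo was added and luminescence read after 30 min at room temperature.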

[11] = qHTS assay to identify small molecule agonists of the estrogen related receptor (ERR) signaling pathway from Tox21 library (AID 1224849; calls by dose curve; also: nearly all actives have a fitted effect of over 15% in size); details: ERR reporter cell line, ONE-Glo luciferase, 18 h; at 92.4 µM (top of the series) unless noted
Outline: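 Quantitative HTS in agonist format: NTP ERR cell line, compounds transferred in DMSO after 6 h plating, 18 h incubation at 37 C, ONE-Glo luminescence endpoint.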

[12] = qHTS RealTime-Glo MT Cell Viability Assay in HepG2 cells - 24 hour (AID 1224867); also: nearly all actives have a fitted effect of over 50% in size; also: potency is read from the fitted curve at half-maximal effect
Outline: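 qHTS, HepG2, 600 cells/well, RealTime-Glo (NanoLuc + prosubstrate) added with cells; 5 h preincubation; DMSO compound addition; 37 C; luminescence at 0/8/16/24/32/40 h.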

[13] = qHTS RealTime-Glo MT Cell Viability Assay in HEK293 cells - 32 hour (AID 1224868); also: nearly all actives have a fitted effect of over 50% in size; also: potency is read from the fitted curve at half-maximal effect
Outline: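 Assay medium contained NanoLuc luciferase plus cell-permeant prosubstrate, added with HEK293 cells at 600 cells/well. After 5 h at 37 C/5% CO2 compounds were added; plates stayed at 37 C for 40 h with serial luminescence reads.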

[14] = A CellTox Green Cytotoxicity Assay to monitor cytotoxicity in HEK293 cells - 0 hour (AID 1224869); also: nearly all actives have a fitted effect of over 50% in size
Outline: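 Dead-cell fluorescence measured kinetically: asymmetric cyanine dye, HEK293, 600 cells/well, 5 h settle, 23 nL cpd/DMSO, 37 C, reads 0–40 h every 8 h.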

[15] = qHTS assay to identify small molecule antagonists of the constitutive androstane receptor (CAR) signaling pathway - cell viability counter screen (AID 1224837); also: nearly all actives have a fitted effect of over 45% in size; also: potency is read from the fitted curve at half-maximal effect
Outline: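 Cells are seeded, rested 4 hr at 37 C/5% CO2, dosed with compound (15-point series) and 50 nM CITCO, incubated a further 23 hr, and then CellTiter-Fluor reagent is added before fluorescence is read. The line is HepG2 with stable hCAR and CYP2B6-2.2kb.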

[16] = qHTS assay to identify small molecule antagonists of the estrogen related receptor signaling pathway with the pleiotropic PPARgamma coactivator (PGC) from Tox21 10K library (AID 1224841; call rule not given here)
Outline: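 Cells stably carrying the PGC/ERR reporter, seeded at 2,000 per well, received pin-transferred compounds 6 h post-plating. Exposure lasted 18 h at 37 C. Signal: One-Glo luminescence.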

[17] = target: Nuclear receptor subfamily 1 group I member 3 (Homo sapiens) (UniProt Q14994); assay: qHTS assay to identify small molecule antagonists of the constitutive androstane receptor (CAR) signaling pathway (AID 1224838);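 also: HepG2 cells stably expressing hCAR with CYP2B6 luciferase reporter stimulated by CITCO; nearly all actives have a fitted effect of over 40% in size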; also: potency is read from the fitted curve at half-maximal effect
Outline: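 Luminescence from a CYP2B6-2.2kb promoter reporter in hCAR-expressing HepG2 cells reflects CAR signaling. Cells received compounds at 15 concentrations and 50 nM CITCO (final), then incubated 24 h at 37 C/5% CO2.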

[18] = qHTS RealTime-Glo MT Cell Viability Assay in HepG2 cells - 40 hour (AID 1224870); also: nearly all actives have a fitted effect of over 50% in size; also: potency is read from the fitted curve at half-maximal effect
Outline: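 HepG2 cells mixed with RealTime-Glo MT reagents (NanoLuc plus cell-permeant prosubstrate) were seeded at 600 cells/well, incubated 5 h at 37 C/5% CO2, then pinned with compounds in DMSO; nonlytic luminescence tracked viability during 40 h treatment.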

[19] = target: Thyrotropin receptor (Homo sapiens) (UniProt P16473); assay: qHTS assay to identify small molecule agonists of the thyroid stimulating hormone receptor (TSHR) signaling pathway (AID 1224843; calls by dose curve; also: nearly all actives have a fitted effect of over 45% in size)
Chain of Thyrotropin receptor (Homo sapiens) (P16473 whole entry, looked up): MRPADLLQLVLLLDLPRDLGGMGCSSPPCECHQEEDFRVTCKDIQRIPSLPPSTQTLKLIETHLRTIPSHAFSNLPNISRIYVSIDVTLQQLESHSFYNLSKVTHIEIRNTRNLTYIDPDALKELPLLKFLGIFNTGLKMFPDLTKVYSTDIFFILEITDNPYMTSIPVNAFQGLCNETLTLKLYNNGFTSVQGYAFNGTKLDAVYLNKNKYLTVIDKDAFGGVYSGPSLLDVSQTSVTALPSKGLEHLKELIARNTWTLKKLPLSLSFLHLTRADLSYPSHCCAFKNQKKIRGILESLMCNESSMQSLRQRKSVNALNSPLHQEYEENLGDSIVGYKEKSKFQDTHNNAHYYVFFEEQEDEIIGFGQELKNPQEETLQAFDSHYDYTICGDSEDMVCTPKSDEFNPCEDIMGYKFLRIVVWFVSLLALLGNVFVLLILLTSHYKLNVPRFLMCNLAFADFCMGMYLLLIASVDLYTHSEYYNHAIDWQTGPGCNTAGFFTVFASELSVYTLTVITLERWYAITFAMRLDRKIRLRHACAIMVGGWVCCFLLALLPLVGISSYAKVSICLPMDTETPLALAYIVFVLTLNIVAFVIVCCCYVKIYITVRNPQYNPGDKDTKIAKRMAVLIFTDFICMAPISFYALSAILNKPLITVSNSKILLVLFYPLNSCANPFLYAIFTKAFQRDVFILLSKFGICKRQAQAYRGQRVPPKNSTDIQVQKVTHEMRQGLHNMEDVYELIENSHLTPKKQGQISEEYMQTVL
Outline: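 Compounds are titrated over 15 concentrations, in triplicate, onto TSHR-HEK293 cells seeded at 800/well. Plates sit 30 min at room temperature before cAMP-d2 and anti-cAMP cryptate are added; signal is read after a further hour.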

[20] = qHTS assay to identify small molecule agonists of the hypoxia (HIF-1) signaling pathway (AID 1224846; active = well fitted activation curve with a large enough effect in the signal ratio in the repeat runs, not every such curve was filed as active; the % refers to the signal ratio)
Outline: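 Agonist mode reporter screen. ME-180 cells stably expressing bla under HRE control received test compounds in DMSO for 17 hrs (37C, 5% CO2), and beta-lactamase activity was then detected with the CCF4-AM FRET substrate.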

Row | Compound | Potency [1] | Potency [2] | Potency [3] | Potency [4] | Potency [5] | Potency [6] | Potency [7] | Potency [8] | Potency [9] | Potency [10] | activity change, positive = activation [11] | Potency [12] | Potency [13] | Potency [14] | Potency [15] | Potency [16] | Potency [17] | Potency [18] | Potency [19] | Potency [20]
1 | Cc1cc(O)c(C(C)(C)C)cc1C(C)(C)C | 54.5 µM (active) | inactive | 61.1 µM (active) | inactive | 48.6 µM (active) | inactive | 43.6 µM (active) | 89.8 µM (active) | 50.5 µM (active) | 61.1 µM (active) | -68.9% (inactive) | 43.6 µM (active) | 17.4 µM (active) | inactive |  |  |  |  |  | 
2 | CCCCCCCCCCCCCCCCCC[N+](C)(C)C | 61.3 µM (active) | inactive |  | inactive |  | inactive | 55.1 µM (active) | inactive | 90.1 µM (active) | 24.4 µM (active) | -79.1% (inactive) |  | 7.79 µM (active) | inactive | 54.6 µM (active) | 54.6 µM (active) |  |  |  | 
3 | O=C1C=CC(=O)N1c1ccc(Cc2ccc(N3C(=O)C=CC3=O)cc2)cc1 | 30.6 µM (active) | 15.9 µM (active) | 54.5 µM (active) | inactive | 27.3 µM (active) |  | 11 µM (active) | inactive |  |  |  | 12.3 µM (active) | 11 µM (active) | inactive |  |  | 27.3 µM (active) | 15.5 µM (active) |  | 
4 | NC(=NCCCCCCN=C(N)/N=C(\N)Nc1ccc(Cl)cc1)/N=C(\N)Nc1ccc(Cl)cc1 | 54.2 µM (active) [middle of 4 runs] | inactive |  |  |  |  | 24.4 µM (active) | inactive |  |  |  |  | 8.67 µM (active) [middle of 5 runs] | inactive |  |  | 60.8 µM (active) and inactive |  | inactive | inactive
5 | O=C(O)c1cc(O)c2c(c1)C(=O)c1cccc(O)c1C2=O | inactive | inactive | inactive | inactive |  |  | inactive |  |  |  |  | inactive | inactive | inactive |  |  | inactive | inactive | inactive | 
6 | CC(=O)SC[C@@H](Cc1ccccc1)C(=O)NCC(=O)OCc1ccccc1 | inactive | inactive | inactive |  |  |  | inactive | inactive | inactive |  |  |  | inactive | inactive | inactive |  |  | inactive |  | 
7 | CCCCCOC(=O)CCCC | inactive | inactive | inactive |  | inactive |  | inactive | inactive |  |  |  | inactive | inactive | inactive | inactive |  |  | inactive | inactive | inactive
8 | CC(=O)OCC(C)OC(C)=O (centres undefined) | inactive | inactive | inactive |  | inactive |  | inactive | inactive |  |  |  |  | inactive | inactive | inactive |  |  | inactive | inactive | inactive
